Measurements reported in the OligoGym collection.

Target: FABP9
Assay: pooled miR-30 sensor sort-seq; sequence = guide strand
Conditions: shRNA
Note: reference of the scale not given here.

Sequence	sensor-assay potency score (higher = more potent)
TGTCCTGGAAAGAACTTTCTGT	-0.208
TTTTGGACGTGAATCATTGAGC	-0.43
TTGATTGTTGTCTCTTTGCCAA	-0.728
AACACTAATAGTTACTGTCGGT	-0.48
TTTACTTTCCGGTTGTCTGCTG	0.767
TTACATTCCACTACCATTTTTT	-0.986
TTCTTTTGATTGTTGTCTCTTT	-0.11

Target: FAM103A1
Assay: as above
Conditions: shRNA

Sequence	sensor-assay potency score (higher = more potent)
TTGTCATTTTCTGTGAATCTAC	-0.838
TTCTTGTCTGTGTTGCGGGTAG	-0.368
TTTTCTGTGAATCTACTAGCAA	-0.323
AACATCTCTTCAAACTTTGGAA	-0.553
TCTACTAGCAAACATCTCTTCA	-0.435
TTGTCTTGCAACCGATTGCCTC	-1.09
TTTCTGTGAATCTACTAGCAAA	-1.27
TGTCTGTTGTCTTGCAACCGAT	-1.2
ATCTACTAGCAAACATCTCTTC	-0.234
TACTAGCAAACATCTCTTCAAA	-1.05
ATAATGTCCATATTGCTGGGGA	-0.0469

Target: FAM111A
Assay: as above
Conditions: shRNA

Sequence	sensor-assay potency score (higher = more potent)
TACTCTTTGATTCCTTCTGTGC	-0.506
TTCTAATTCATCAACTGGCTGG	0.174
TCTTTTCTCAACCTCAACCTGA	-0.463
TTACATTTTTCATTGACTGAGT	-0.373
TTGAGAGCCATATATAAGCTAC	-0.708
TATGTGGTTATCTTCCTTCTGC	-0.217
TTTGAGATCATTTCTAATCAAG	-0.737
TTGTTCTCTCAACACACAGGTG	-0.868
TATCTCTTTTCTGACAGCCTGG	-0.766
TTCATATCTTGGTTTCTCCTGT	0.306
TTTCCAATCATCATTCTCCAGA	-0.625
TTTCCTTGTCTTTTAGCTCTTC	0.0612

Target: FAM113A
Assay: as above
Conditions: shRNA

Sequence	sensor-assay potency score (higher = more potent)
TTTCTGGAGCAAGAGCACCAGG	-1.16
TTGATGATCACCAGGTCCGGGG	-0.983
TGGAAGTGGACCATGTCGCTTC	-0.111
TTCCAGAACATCCTCAAGGTAC	-0.46
TAGCTCTCCATTGAGCAGCGAC	-1.09
TCTCTCTGAGTGTCTGAGCCGC	-0.879
TTCAACCACATCCCGCCGCAGG	-1.27
TTGAGCAGCGACCATATCTGGA	-0.708
TTGTTGTGTAGCAGCTGCTGGA	-0.714
TAGCACTGTAGAAGTTCCCTTC	0.54
